# Test results: PubChem BioAssay
# Values joined by “and” are separate entries in the source; they are usually repeats but may differ in a detail not shown here. Equal values may be shown once. Active and inactive are the calls of the source.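 How the source made its calls, unless noted: active means thallium flux through the channel raised or lowered by more than 3 SD from vehicle-only wells, actives on both sides; inactive means the rest.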
# Columns and labels:
# [1] = target: 6-phosphogluconate dehydrogenase, decarboxylating (Homo sapiens) (UniProt P52209); assay: inhibition of human phosphogluconate dehydrogenase – biochemical, recombinant enzyme, NADPH absorbance, primary screen (AID 1159550;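 active means at least 20% inhibition of 6-phosphogluconate dehydrogenase activity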); conditions: recombinant 6PGD, NADPH absorbance 341 nm; at 10 µM; stronger effect = higher value
# Chain of 6-phosphogluconate dehydrogenase, decarboxylating (Homo sapiens) (P52209 whole entry, looked up): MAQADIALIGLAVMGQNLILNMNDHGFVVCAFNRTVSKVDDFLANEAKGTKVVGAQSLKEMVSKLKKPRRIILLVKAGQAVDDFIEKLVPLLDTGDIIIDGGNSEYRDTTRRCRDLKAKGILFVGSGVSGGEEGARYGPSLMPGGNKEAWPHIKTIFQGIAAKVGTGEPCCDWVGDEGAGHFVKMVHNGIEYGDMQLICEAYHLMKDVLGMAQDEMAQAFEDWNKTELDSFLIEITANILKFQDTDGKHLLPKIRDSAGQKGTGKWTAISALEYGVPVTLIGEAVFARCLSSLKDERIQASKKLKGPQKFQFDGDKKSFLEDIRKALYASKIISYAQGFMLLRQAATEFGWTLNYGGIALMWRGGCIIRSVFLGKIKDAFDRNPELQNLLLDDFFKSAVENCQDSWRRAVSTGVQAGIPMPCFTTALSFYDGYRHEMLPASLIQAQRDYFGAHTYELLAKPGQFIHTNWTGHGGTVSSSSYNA
# [2] = signal quenchers or enhancers, Cy5 substrate/SSB – biochemical, NIH Clinical Collection, E. coli SSB, artefact control for HCV NS3 helicase inhibitor project (AID 743268; call rule not given here); conditions: Cy5-oligo bound E. coli SSB, fluorescence interference
# [3] = tested on: Hepatitis C virus NS3 helicase; assay: blockers of NS3h binding to DNA – biochemical, fluorescence polarization, NIH Clinical Collection, primary screen (AID 743270; call rule not given here); conditions: NS3 helicase binding to Cy5-dT15 DNA, stronger effect = higher value, concentration not given here
# [4] = target: Single-stranded DNA-binding protein (Escherichia coli (strain K12)) (UniProt P0AGE0); assay: SSB-ssDNA binding inhibitors – biochemical, fluorescence polarization, NIH Clinical Collection, counter-screen for HCV NS3 helicase inhibitor project (AID 743271; in the data active means inhibition above about 28%); conditions: E. coli SSB-DNA binding, stronger effect = higher value, concentration not given here
# [5] = compounds distorting NS3 helicase fluorescence signal – biochemical, NIH Clinical Collection, artefact control for HCV NS3 helicase inhibitor project (AID 743272; call rule not given here;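 further: HCV NS3 helicase with a Cy5 labelled single stranded DNA probe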); conditions: fluorescence interference counterscreen, HCV NS3 helicase assay; stronger effect = lower value
# [6] = modulation of C. elegans fzo-1 (AID 1259413; call rule not given here;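 further: fzo-1 mutant C. elegans worms in liquid wells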); conditions: C. elegans fzo-1 modulator screen, mean read-out; stronger effect = higher value
# [7] = EMT-state selective cytotoxicity in co-culture – imaging, PC-3E GFP, TEM4-18 mCherry, primary screen (AID 1345086;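 active means compounds killing one labelled cell type while sparing the other, by normalised counts and ratio limits, not self-fluorescent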;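 on all read-outs here: cells exposed to compound for 72 h before imaging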;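 on red/green cell ratio (normalised): normalised mesenchymal count divided by normalised epithelial count so high means epithelial killing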); conditions: PC-3E GFP / TEM4-18 mCherry co-culture, imaging cell counts, at 1 µM; for red/green cell ratio (normalised): actives lie on both sides, counts scaled to control wells, 1 = unselective
# [8] = MELAS cybrid and Rieske KO viability enhancers – cell-based, MELAS cybrids, Rieske KO mouse fibroblasts, CellTiter-Glo, primary screen (AID 1508586;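 active means mean z-score across replicates of 1.96 or higher in either the MELAS or the Rieske mutant cell line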;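 further: z relative to plate mean and SD of compound and empty wells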); conditions: low glucose
# [9] = target: Mitogen-activated protein kinase 7 (Homo sapiens) (UniProt Q13164); assay: Gal4-ERK5 driven luciferase induction – cell-based, HTS, primary screen (AID 1508626;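 active means luciferase signal above three times the same-plate solvent-only control wells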;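 further: luciferase driven by Gal4-ERK5 fusion binding five Gal4 sites before minimal TATA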); conditions: HeLa Gal4-ERK5 transactivation, 18 h, at 5 µM, stronger effect = higher value
# Chain of Mitogen-activated protein kinase 7 (Homo sapiens) (Q13164 whole entry, looked up, the tested form may be a part): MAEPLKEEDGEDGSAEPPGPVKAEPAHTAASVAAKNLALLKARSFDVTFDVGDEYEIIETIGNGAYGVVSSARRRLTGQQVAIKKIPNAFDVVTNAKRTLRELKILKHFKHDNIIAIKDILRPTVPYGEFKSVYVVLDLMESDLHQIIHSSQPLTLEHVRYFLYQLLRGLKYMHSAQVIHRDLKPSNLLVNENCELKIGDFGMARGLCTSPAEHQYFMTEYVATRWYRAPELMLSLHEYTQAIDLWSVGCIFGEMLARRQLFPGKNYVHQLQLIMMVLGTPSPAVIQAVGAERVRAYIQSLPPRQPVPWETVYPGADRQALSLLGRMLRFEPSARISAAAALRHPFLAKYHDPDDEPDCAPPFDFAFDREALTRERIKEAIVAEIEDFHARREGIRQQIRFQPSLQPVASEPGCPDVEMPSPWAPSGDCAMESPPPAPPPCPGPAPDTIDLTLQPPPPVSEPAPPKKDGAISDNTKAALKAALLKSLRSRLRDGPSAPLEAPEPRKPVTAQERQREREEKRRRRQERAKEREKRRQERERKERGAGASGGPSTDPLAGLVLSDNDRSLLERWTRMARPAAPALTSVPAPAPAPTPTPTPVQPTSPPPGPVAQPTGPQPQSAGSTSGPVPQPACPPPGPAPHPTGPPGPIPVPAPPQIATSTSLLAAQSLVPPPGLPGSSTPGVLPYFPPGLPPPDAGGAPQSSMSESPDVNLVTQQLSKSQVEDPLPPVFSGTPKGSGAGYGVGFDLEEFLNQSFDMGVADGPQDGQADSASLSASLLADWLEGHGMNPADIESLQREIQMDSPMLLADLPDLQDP
# F380Y = assay: BK channel mutant inhibitors and activators – cell-based, U2OS BacMam, thallium flux, beta subunits, selectivity assay, profiling panel (AID 1259406); conditions: U2OS BacMam BK variants, at 30 µM;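 further: initial slope of Thallos dye fluorescence rise after thallium is added; log ratio against the mean of 0.3% DMSO vehicle wells on the same plate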
# F380Y/beta1 = assay: as above; conditions: U2OS BacMam BK variants, at 30 µM
# F380Y/beta2Delta = assay: as above; conditions: U2OS BacMam BK variants, at 30 µM
# F380Y/beta4 = assay: as above; conditions: U2OS BacMam BK variants, at 30 µM
# [10] = target: Calcium-activated potassium channel subunit alpha-1 (Homo sapiens) + Leucine-rich repeat-containing protein 26 (Homo sapiens) (UniProt Q12791+Q2I0M4); assay: as above; conditions: U2OS BacMam BK variants, F380Y/Slo1WT/gamma1, at 30 µM
# Chain of Calcium-activated potassium channel subunit alpha-1 (Homo sapiens) + Leucine-rich repeat-containing protein 26 (Homo sapiens) (Q2I0M4 whole entry, looked up, one chain of several): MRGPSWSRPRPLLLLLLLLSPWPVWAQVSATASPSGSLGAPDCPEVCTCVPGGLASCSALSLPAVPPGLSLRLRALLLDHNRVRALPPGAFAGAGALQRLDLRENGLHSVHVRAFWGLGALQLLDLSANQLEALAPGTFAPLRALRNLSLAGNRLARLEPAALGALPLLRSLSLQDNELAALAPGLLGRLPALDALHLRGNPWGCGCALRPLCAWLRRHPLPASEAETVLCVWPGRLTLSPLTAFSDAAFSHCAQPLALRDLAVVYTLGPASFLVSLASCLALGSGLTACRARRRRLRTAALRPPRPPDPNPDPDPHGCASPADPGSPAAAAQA
# R275C = assay: as above; conditions: U2OS BacMam BK variants, at 30 µM
# R275C/beta1 = assay: as above; conditions: U2OS BacMam BK variants, at 30 µM
# R275C/beta2Delta = assay: as above; conditions: U2OS BacMam BK variants, at 30 µM
# [11] = P. berghei load reduction in hepatocytes – cell-based, HepG2, luciferase luminescence, HepG2 viability, primary screen (AID 624349; in the data active means parasite load remaining mostly below about 12%, no sharp cut-off; inactive means mostly above about 10%;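 further: 100% = mean of DMSO negative control wells on the same plate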); conditions: P. berghei liver stage in HepG2, luciferase luminescence, concentration not given here; parasite load remaining: stronger effect = lower value; viability: measured here: HepG2 viability without parasites
# [12] = viability loss with induced miR-34 in A549 – imaging, A549 dox-inducible miR-34, nuclei and caspase counts, primary screen (AID 1347080;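 active means compounds whose cell count with miR-34 switched on is under 0.7 times the count with it off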); conditions: A549 miR-34 inducible, Hoechst nuclei count, 48 h
# [13] = measured here: epithelial PC-3E GFP cell survival
# [14] = measured here: mesenchymal TEM4-18 mCherry cell survival
# [15] = MELAS cybrid survival, CellTiter-Glo 48 h, stronger effect = higher value
# [16] = Rieske KO mouse fibroblast survival, CellTiter-Glo 72 h
# [17] = stronger effect = lower value, cell number ratio, induced over uninduced
# [18] = measured here: relative caspase fold change +Dox/-Dox
# [19] = measured here: total cells with miR-34 induction, stronger effect = lower value
# [20] = measured here: total cells without miR-34 induction
smiles,measurement,setting,value
CC(=O)O[C@H]1C[C@@H](OC(C)=O)C(C)(C)[C@@H]2C[C@@H](O)[C@@]3(C)[C@H](CC[C@]4(C)[C@@H](c5ccoc5)OC(=O)[C@H]5O[C@@]534)[C@@]12C,inhibition,[1],13.5% (inactive)
CC(C(=O)O)c1ccc(-c2ccccc2)c(F)c1 (stereo not given),fluorescence ratio,[2],0.95 (inactive) and 0.99 (inactive)
same,inhibition,[3],-2.77% (inactive) and -3.18% (inactive)
same,inhibition,[4],6.83% (inactive) and 0.29% (inactive)
same,fluorescence ratio,[5],0.9 (inactive) and 0.98 (inactive)
same,inhibition,[1],19% (inactive)
same,mean signal,[6],239 (inactive)
same,red/green cell ratio (normalised),[7],1.1 (inactive)
same,normalised cell number,[7]; [13],1.07
same,normalised cell number,[7]; [14],1.18
same,z-score,[8]; [15],-0.289 (inactive) and 0.565 (inactive) and 0.434 (inactive)
same,z-score,[8]; [16],1.18 and -0.0179 and 1.37
same,luciferase signal,[9],40 AU (inactive)
same,log fold change Tl+ flux,F380Y,0.0247 (inactive)
same,log fold change Tl+ flux,F380Y/beta1,0.0374 (inactive)
same,log fold change Tl+ flux,F380Y/beta2Delta,-0.00435 (inactive)
same,log fold change Tl+ flux,F380Y/beta4,0.0328 (inactive)
same,log fold change Tl+ flux,[10],0.0464 (inactive)
same,log fold change Tl+ flux,R275C,-0.0123 (inactive)
same,log fold change Tl+ flux,R275C/beta1,0.0432 (inactive)
same,log fold change Tl+ flux,R275C/beta2Delta,0.0621 (inactive)
CC(=O)Oc1cc2c(c(C)c1OC(C)=O)CC=C1[C@@]2(C)CC[C@@]2(C)[C@@H]3C[C@](C)(C(=O)O)CC[C@]3(C)CC[C@]12C,inhibition,[1],0.972% (inactive)
CCCc1nc(C(C)(C)O)c(C(=O)OCc2oc(=O)oc2C)n1Cc1ccc(-c2ccccc2-c2nn[nH]n2)cc1,parasite load remaining,[11],123% (inactive) and 56.6% (inactive) and 38.5% (inactive)
same,viability,[11],84.8% and 93.3% and 100%
same,inhibition,[1],-1.37% (inactive)
same,mean signal,[6],232 (inactive)
same,red/green cell ratio (normalised),[7],1.07 (inactive)
same,normalised cell number,[7]; [13],1.01
same,normalised cell number,[7]; [14],1.08
same,fold change,[12]; [17],0.993 (inactive) and 0.942 (inactive) and 0.929 (inactive)
same,fold change,[12]; [18],0.262 and 5.26 and 0.77
same,cell count,[12]; [19],7890 and 12500 and 10500
same,cell count,[12]; [20],7940 and 13300 and 11300
same,z-score,[8]; [15],-0.0808 (inactive) and -0.0697 (inactive) and -0.516 (inactive)
same,z-score,[8]; [16],-0.0525 and -0.445 and -0.184
same,luciferase signal,[9],116 AU (inactive)
N.N.O=C([O-])C1(C(=O)[O-])CCC1.[Pt+2],inhibition,[1],-2.44% (inactive)
same,red/green cell ratio (normalised),[7],0.96 (inactive)
same,normalised cell number,[7]; [13],1.09
same,normalised cell number,[7]; [14],1.04
CC[C@H](C)C(=O)O[C@H]1CCC=C2C=C[C@H](C)[C@H](CC[C@@H]3C[C@@H](O)CC(=O)O3)[C@H]21,parasite load remaining,[11],95.7% (inactive) and 85.1% (inactive)
same,viability,[11],67.9% and 134%
same,fluorescence ratio,[2],0.91 (inactive)
same,inhibition,[3],0.66% (inactive)
same,inhibition,[4],1.97% (inactive)
same,fluorescence ratio,[5],0.89 (inactive)
same,inhibition,[1],-1.06% (inactive)
same,mean signal,[6],242 (inactive)
same,fold change,[12]; [17],0.923 (inactive) and 1.16 (inactive) and 1.1 (inactive)
same,fold change,[12]; [18],1.44 and 0.292 and 0.944
same,cell count,[12]; [19],2090 and 1930 and 4610
same,cell count,[12]; [20],2270 and 1660 and 4180
same,z-score,[8]; [15],0.801 (inactive) and -1.19 (inactive)
same,z-score,[8]; [16],0.000262 and -0.468
same,luciferase signal,[9],24 AU (inactive)
C#C[C@]1(OC(C)=O)CC[C@H]2[C@@H]3CCC4=CC(=O)CC[C@@H]4[C@H]3CC[C@@]21C,parasite load remaining,[11],26.4% (inactive)
same,viability,[11],96.7%
same,fluorescence ratio,[2],1.05 (inactive)
same,inhibition,[3],-3.18% (inactive)
same,inhibition,[4],7.15% (inactive)
same,fluorescence ratio,[5],0.89 (inactive)
same,inhibition,[1],-1.74% (inactive)
same,fold change,[12]; [17],0.989 (inactive)
same,fold change,[12]; [18],1.09
same,cell count,[12]; [19],9170
same,cell count,[12]; [20],9280
same,luciferase signal,[9],28 AU (inactive)
same,log fold change Tl+ flux,F380Y,-0.0982 (inactive)
same,log fold change Tl+ flux,F380Y/beta1,0.0384 (inactive)
same,log fold change Tl+ flux,F380Y/beta2Delta,-0.0589 (inactive)
same,log fold change Tl+ flux,F380Y/beta4,-0.176 (active)
same,log fold change Tl+ flux,[10],-0.0258 (inactive)
same,log fold change Tl+ flux,R275C,-0.00546 (inactive)
same,log fold change Tl+ flux,R275C/beta1,0.0232 (inactive)
same,log fold change Tl+ flux,R275C/beta2Delta,0.0192 (inactive)
